# From PubChem
# Rows were chosen to be rich in hits. Some 6.8% of all compounds tested hit in one or more screens of this group.
# Pf Dd2 growth: P. falciparum Dd2 growth inhibition; activity change, % at 10 µM; SYBR Green, 72 h; hits give low values; 94,000 compounds, 2.3% hits; in the data active means activity change below about -80%
# Tcruzi prolif: blocks T. cruzi growth in NIH3T3 culture. T. cruzi beta-gal in NIH3T3, GalScreen luminescence, 90 h. inhibition, % at 8.34 µM. 77,000 compounds, 5.9% hits;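 active means mean inhibition above about 93%, with at least 55% of replicates each passing it, limit read from the data, passing the limit was not always enough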
# C diff growth: blocks growth of Clostridium difficile. Clostridium difficile clinical isolate growth, OD600, 24 h; hits give low values. growth activity, negative = inhibition, % at 16 µg/mL (by protocol). 86,000 compounds, 0.25% hits. AID 1259249;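 active means mean growth activity at or below -80% and every replicate also at or below -80%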;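 further: 0% = DMSO wells and -100% = levofloxacin 16 µg/mL wells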
# * marks the source's active call; other numbers are inactive results; . = no result shown.
SMILES,Pf Dd2 growth,Tcruzi prolif,C diff growth
C[C@H]1CN([C@@H](C)CO)C(=O)c2c(c3ccccc3n2C)-c2ccccc2CO[C@H]1CN(C)S(=O)(=O)c1ccc([N+](=O)[O-])cc1,-89*,.,-2
CCCNC(=O)C[C@@H]1CC[C@H]2[C@@H](COC[C@H](O)CN2C(=O)Nc2ccccc2OC)O1,1,48,.
CN(C)CC(=O)Nc1ccc2c(c1)[C@@H]1C[C@@H](CC(=O)NCc3ccc(-c4ccccc4)cc3)O[C@@H](CO)[C@@H]1O2,0,46,-11
CCCNC(=O)N(C)C[C@@H]1Oc2ncc(-c3ccc(F)cc3)cc2C(=O)N([C@@H](C)CO)C[C@@H]1C,24,.,0
N#C[C@@H]1[C@@H](c2ccc(C#CC3CCCCC3)cc2)[C@H](CO)N1C(=O)Nc1ccc(F)cc1,-86*,.,0
C[C@@H]1CN([C@@H](C)CO)C(=O)Cc2cc(NC(=O)NC3CCCCC3)ccc2O[C@@H]1CN(C)Cc1ccc(C(=O)O)cc1,12,2,-1
CCCN(C)C[C@H]1OCCCC[C@@H](C)Oc2ccc(NC(=O)Nc3ccc(C(F)(F)F)cc3)cc2C(=O)N([C@H](C)CO)C[C@H]1C,-83*,17,-108*
C[C@@H]1CN([C@@H](C)CO)C(=O)c2cc(NC(=O)c3ccccc3)ccc2O[C@@H](C)CCCCO[C@H]1CN(C)Cc1ccc(C(F)(F)F)cc1,-84*,69,33
Cc1noc(C)c1S(=O)(=O)N(C)C[C@H]1OCCCC[C@H](C)Oc2ccc(NC(=O)Nc3ccc(F)cc3)cc2C(=O)N([C@@H](C)CO)C[C@@H]1C,-71,87,2
Cc1ccc(S(=O)(=O)N(C)C[C@@H]2OCCCC[C@H](C)Oc3ccc(NC(=O)Nc4ccccc4)cc3C(=O)N([C@H](C)CO)C[C@H]2C)cc1,-90*,74,8
COc1ccc(-c2ccc3c(c2)[C@@H]2[C@@H](CCN2C(=O)Cc2cccnc2)[C@H](CO)N3C)cc1,-3,76,-4
CCCC(=O)N1CC2(C1)CN(Cc1ccc(Cl)cc1)[C@H](CO)c1[nH]c3cc(OC)ccc3c12,-90*,.,2
C[C@@H]1CN([C@@H](C)CO)S(=O)(=O)c2ccc(C#CCN(C)C)cc2O[C@@H]1CN(C)C(=O)c1ccccc1F,-12,-3,-3
CNC[C@@H]1Oc2ccc(NC(=O)c3ccncc3)cc2CC(=O)N([C@H](C)CO)C[C@@H]1C,-5,17,-2
COc1ccccc1C#Cc1ccc([C@@H]2[C@@H](C#N)N(C(=O)C3CC3)[C@@H]2CO)cc1,-3,80,-2
Cc1ccc(S(=O)(=O)N(C)C[C@H]2OCCCC[C@H](C)Oc3ccc(NC(=O)Nc4ccc(F)cc4)cc3C(=O)N([C@H](C)CO)C[C@@H]2C)cc1,-68,.,.
COCC(=O)N(C)C[C@H]1Oc2ncc(C3=CCCCC3)cc2C(=O)N([C@@H](C)CO)C[C@H]1C,41,-26,2
C[C@H](CO)N1C[C@H](C)[C@@H](CN(C)C(=O)Nc2cccc3ccccc23)Oc2ccc(NC(=O)Nc3ccc4c(c3)OCO4)cc2CC1=O,-82*,-10,-1
C[C@@H]1CN([C@@H](C)CO)C(=O)CCCn2cc(nn2)CO[C@H]1CN(C)Cc1ccc2c(c1)OCCN2C,12,1,-2
COc1ccc(NC(=O)N(C)C[C@H]2Oc3c(NC(=O)CCCCCC(=O)Nc4ccccc4N)cccc3C(=O)N([C@@H](C)CO)C[C@@H]2C)cc1,-25,.,8
CCC(=O)N1CC2(CCN(C(=O)NC(C)C)CC2)c2c(n(C)c3cc(OC)ccc23)[C@@H]1CO,11,.,-2
C[C@@H]1CN([C@@H](C)CO)C(=O)c2cc(C#Cc3ccccc3)cnc2O[C@@H]1CN(C)S(=O)(=O)c1ccccc1F,-53,52,4
CNC[C@@H]1Oc2ccc(NS(C)(=O)=O)cc2C(=O)N([C@H](C)CO)C[C@@H]1C,33,-46,-2
C[C@@H]1CN([C@@H](C)CO)C(=O)c2cc(C#Cc3cccc(F)c3)cnc2O[C@@H]1CN(C)C(=O)C1CCCCC1,-86*,122,.
C[C@@H]1CN([C@@H](C)CO)S(=O)(=O)c2ccc(-c3cccc(F)c3)cc2O[C@H]1CN(C)S(C)(=O)=O,-20,62,-6
SMILES,Pf Dd2 growth,Tcruzi prolif,C diff growth
COCC#Cc1ccc2c(c1)O[C@H](CN(C)Cc1cccnc1)[C@@H](C)CN([C@H](C)CO)S2(=O)=O,7,83,0
CNC[C@H]1Oc2ccc(NC(=O)NC(C)C)cc2C(=O)N([C@H](C)CO)C[C@H]1C,13,-54,2
CO[C@H]1CN(C)C(=O)c2ccc(NS(=O)(=O)CC(F)(F)F)cc2OC[C@H](C)N(C(=O)c2ccc3c(c2)OCO3)C[C@H]1C,9,15,6
CO[C@H]1CN(C)C(=O)c2ccc(NC(=O)Nc3cc(Cl)cc(Cl)c3)cc2OC[C@H](C)NC[C@H]1C,-89*,-7,-96*
C[C@@H]1CN([C@H](C)CO)C(=O)Cc2cc(NS(=O)(=O)c3cn(C)cn3)ccc2O[C@H]1CN(C)C(=O)Nc1ccc(C(F)(F)F)cc1,0,-19,-5
COc1ccc(S(=O)(=O)N(C)C[C@@H]2Oc3ccc(NC(=O)Nc4c(C)noc4C)cc3C(=O)N([C@@H](C)CO)C[C@@H]2C)cc1,11,37,-1
Cc1noc(C)c1S(=O)(=O)Nc1ccc2c(c1)C(=O)N([C@@H](C)CO)C[C@H](C)[C@@H](CN(C)C(=O)Nc1ccc(C(F)(F)F)cc1)O2,9,25,8
Cc1noc(C)c1S(=O)(=O)Nc1ccc2c(c1)C(=O)N([C@H](C)CO)C[C@H](C)[C@H](CN(C)C(=O)Nc1ccccc1)OCCCC[C@H](C)O2,-35,37,-4
CC(C)(C)[S@](=O)N1Cc2cc(C(=O)N[C@H]3CCN(Cc4ccccc4)C3)nc(-c3cccc(-c4ccncc4)c3)c2[C@@H]1CCO,-78,.,-6
C[C@H](CO)N1C[C@H](C)[C@@H](CN(C)Cc2ccccn2)Oc2ncc(C#CCC3CCCC3)cc2C1=O,-28,89,-20
C[C@H](CO)N1C[C@H](C)[C@@H](CN(C)Cc2ccccc2)Oc2ccc(NC(=O)Cc3ccccc3)cc2CC1=O,-38,95,-3
C[C@@H]1CN([C@H](C)CO)S(=O)(=O)c2ccc(C#CCC3CCCC3)cc2O[C@H]1CN(C)C,-22,41,21
COc1ccc(S(=O)(=O)Nc2ccc3c(c2)C(=O)N([C@H](C)CO)C[C@@H](C)[C@@H](CN(C)S(=O)(=O)c2ccc(Cl)cc2)OCCCC[C@@H](C)O3)cc1,-89*,91,5
COc1ccc2c3c(n(C)c2c1)[C@@H](CO)N(C(=O)Nc1ccc(F)cc1)CC31CCN(Cc2cccnc2)CC1,-89*,.,-8
C[C@H]1CN([C@@H](C)CO)C(=O)c2cccc(NC(=O)Nc3ccc(C(F)(F)F)cc3)c2O[C@@H]1CN(C)Cc1ccc(C(F)(F)F)cc1,11,59,27
CC(C)CC#Cc1ccc2c(c1)O[C@H](CN(C)S(=O)(=O)c1ccc(F)cc1)[C@@H](C)CN([C@@H](C)CO)S2(=O)=O,-79,.,-1
C[C@H](CO)N1C[C@H](C)[C@@H](CN(C)C(=O)Nc2ccc(C(F)(F)F)cc2)Oc2ncc(C#C[C@@H](C)O)cc2C1=O,-16,.,-3
CC(C)(C)[S@](=O)N1Cc2cc(C(=O)N[C@@H]3CCN(Cc4ccccc4)C3)nc(-c3cccc(-c4cccnc4)c3)c2[C@@H]1CCO,-88*,91,.
